Compound activity from PubChem BioAssay.
Giardia kill = kills Giardia lamblia. activity change, % at 7.66 µM, hits read low. Giardia lamblia trophozoite viability. hit rate 0.15% among 340,000; in the data active = activity change below about -80%; inconclusive = between about -30% and that limit;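 also: parasites exposed to compound for two days anaerobically before the ATP read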
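Each well holds 100 Giardia trophozoites and compound. After two days (48 hrs) at 37 deg C in anaerobic conditions, ATP is quantified by luminescence.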
IL1B secr inh = inhibitors of inflammasome signaling (IL-1 beta secretion). THP-1 LPS/ATP IL-1B secretion, AlphaLISA, 16 h; stronger effect = lower value. activity change, % at 57.5 µM. hit rate 4.7% among 360,000; in the data active = activity change below about -50%; inconclusive = mostly about -30% to -49%
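Secreted IL-1B measured by AlphaLISA bead assay after 16 h compound exposure of THP-1 cells; compounds (final up to 57.5 uM) added 1 h before LPS (250 ng/mL) and ATP (1.25 mM) stimulation; lower signal means less secretion.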
TDP1 cell CPT = growth inhibition of DT40 Tdp1-/-;hTDP1 cells with camptothecin (screen for TDP1 inhibitors); Potency, µM (doses to about 46.2 µM), without a hit: at the highest dose activity change, negative = growth inhibition, usual class: inhibitors; chicken DT40 Tdp1-/-;hTDP1 cells + 20 nM CPT, ATP luminescence, 48 h; hit rate 12% among 420,000; also: potency is read from the fitted curve at half-maximal effect; nearly all actives have a fitted effect of over 55% in size
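Chicken DT40 Tdp1-/- cells complemented with human TDP1, 400 cells/well, exposed to compounds plus 20 nM camptothecin for at least 48 h at 37 C; viability read as ATP content by CellTiter-Glo luminescence.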
TDP1 inh = blocks human tyrosyl-DNA phosphodiesterase 1 | hit rate 0.28% among 350,000 | recombinant TDP1, AlphaScreen DNA substrate cleavage | Potency, µM (series often up to 130 µM), without a hit: at the top dose activity change, negative = inhibition, hits mostly inhibitors | Q9NUW8 | AID 485290; also: potency is read from the fitted curve at half-maximal effect; nearly all actives have a fitted effect of over 40% in size
Target sequence (Q9NUW8 whole entry, looked up): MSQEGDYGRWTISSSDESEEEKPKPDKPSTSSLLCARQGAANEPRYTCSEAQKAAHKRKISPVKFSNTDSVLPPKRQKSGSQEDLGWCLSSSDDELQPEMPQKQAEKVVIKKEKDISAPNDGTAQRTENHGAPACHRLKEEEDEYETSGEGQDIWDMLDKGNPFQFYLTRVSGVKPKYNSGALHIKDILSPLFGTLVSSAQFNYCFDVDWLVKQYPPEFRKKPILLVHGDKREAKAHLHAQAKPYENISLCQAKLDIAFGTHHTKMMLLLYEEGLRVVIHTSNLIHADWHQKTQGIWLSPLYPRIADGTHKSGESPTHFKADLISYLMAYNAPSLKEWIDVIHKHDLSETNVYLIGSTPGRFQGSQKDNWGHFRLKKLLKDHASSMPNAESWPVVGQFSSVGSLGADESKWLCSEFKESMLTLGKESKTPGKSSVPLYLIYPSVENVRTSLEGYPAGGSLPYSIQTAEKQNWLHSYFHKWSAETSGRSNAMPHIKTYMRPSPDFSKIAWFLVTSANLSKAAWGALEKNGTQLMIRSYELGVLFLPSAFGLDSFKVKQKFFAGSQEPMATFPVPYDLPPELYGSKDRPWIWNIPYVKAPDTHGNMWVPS
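Recombinant E. coli-expressed Tdp1 (1 nM) preincubated with compound 15 min at RT, then 5'-biotin/3'-phosphotyrosine-FITC DNA substrate (15 nM) added for 5 min. AlphaScreen beads (10 ug/ml) added, 10 min RT; tyrosine-FITC cleavage read as signal loss.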
DT40 TDP1 no CPT = qHTS for Inhibitors of human tyrosyl-DNA phosphodiesterase 1 (TDP1): qHTS in cells in absence of CPT. DT40 Tdp1-/- hTDP1 cells, no CPT, ATP luminescence, 48 h. Potency, µM (doses to about 46.2 µM), inactives show at the top dose activity change, negative = growth inhibition, most hits filed as inhibitors. hit rate 15% among 420,000; also: potency is read from the fitted curve at half-maximal effect; nearly all actives have a fitted effect of over 55% in size
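Growth of hTDP1-complemented DT40 Tdp1-knockout cells is measured by ATP luminescence after at least 48 hr compound exposure at 37 °C, with DMSO substituting for the 20 nM CPT used in the parallel screen.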
ELG1 DNA repair = ELG1-dependent DNA repair inhibition. HEK293T ELG1-luciferase reporter, luminescence, 16 h; DNA damage induced by 5-fluorouridine. Potency, µM (top dose mostly 46.1 µM), for inactives: at the highest dose activity change, negative = inhibition, hits mostly inhibitors. hit rate 2.3% among 330,000; also: potency is read from the fitted curve at half-maximal effect; nearly all actives have a fitted effect of over 55% in size
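Cells (2,000 per well) received 5-fluorouridine plus test compound or DMSO and were incubated 16 hr at 37 °C, 5% CO2. Luciferase activity was read by luminescence 30 min after ONE-Glo addition; signal suppression marked inhibition of damage-induced ELG1 function.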
* marks the source's active call; other numbers are inactive results; [ ] = dose if it differs, or a comment. This is a sample that favours compounds with a hit; in the whole collection about 19% have one here. Unless noted, calls follow the shape of the dose curve; as a rule, active = well fitted curve in the direction sought with a large enough effect; inconclusive = small, poorly fitted or top-dose-only effect, or another doubt; inactive = no such curve, though single readings can be large; an effect the other way counts as inactive or inconclusive. % is scaled to controls: 0 for no effect and ±100 for the full control effect.

Results for COc1ccccc1CCN1CCCC(CN(C)Cc2ccc(OCCO)cc2)C1 (centres undefined) ?
Giardia kill: 7.0; IL1B secr inh: -22.6; TDP1 cell CPT: inconclusive; DT40 TDP1 no CPT: inconclusive; ELG1 DNA repair: -2.3%

What do the screens show for `CN(Cc1ccccc1)c1ccc(S(=O)(=O)N2CCC(C(=O)O)CC2)cc1[N+](=O)[O-]`?
Giardia kill: 26.9; IL1B secr inh: 0.8; TDP1 cell CPT: 2.5%; TDP1 inh: -3.5%; DT40 TDP1 no CPT: 2.3%; ELG1 DNA repair: 10.0%

What do the screens show for `C=C(C)c1cccc(C(C)(C)NC(=O)N2CCCC(C)C2)c1` (centres undefined)?
Giardia kill: 8.6; IL1B secr inh: 13.3; TDP1 cell CPT: 23.1µM*; TDP1 inh: -5.0%; DT40 TDP1 no CPT: inconclusive; ELG1 DNA repair: 3.2%

What do the screens show for `CCOc1ccc(-c2c(C)nn3c(C)c(C(=O)NCc4ccc(Cl)cc4)cnc23)cc1OCC`?
TDP1 cell CPT: 1.16µM*; TDP1 inh: 3.2%; DT40 TDP1 no CPT: 1.64µM*

How did CCCCCOc1ccccc1CN1C(=O)C(=O)c2cc(C)ccc21 do in these assays?
TDP1 cell CPT: 13µM*; TDP1 inh: 10.1%; DT40 TDP1 no CPT: 5.17µM*

How did N#Cc1ccc(C(S(=O)(=O)Cc2ccccc2)S(=O)(=O)Cc2ccccc2)cc1 do in these assays?
IL1B secr inh: -57.9*; TDP1 cell CPT: inconclusive; DT40 TDP1 no CPT: inconclusive

What do the screens show for `Oc1c(Cl)cc(Cl)cc1Sc1cc(Cl)cc(Cl)c1O`?
TDP1 cell CPT: inconclusive; TDP1 inh: 2.7%; DT40 TDP1 no CPT: 23.1µM*; ELG1 DNA repair: -20.5%

What do the screens show for `CN1CCN(C(=O)CCN2C(=O)/C(=C/c3ccc(F)cc3)SC2=S)CC1`?
Giardia kill: 5.4; IL1B secr inh: -102.0*; TDP1 cell CPT: inconclusive; DT40 TDP1 no CPT: 18.4µM*; ELG1 DNA repair: 6.8%

Results for COc1ccc2c(c1)c(C(C)=O)c(C)n2CCc1ccccc1 ?
Giardia kill: -1.2; IL1B secr inh: -6.1; TDP1 cell CPT: inconclusive; DT40 TDP1 no CPT: inconclusive; ELG1 DNA repair: 8.2µM*

How did COc1ccc(-c2c(C#Cc3ccsc3)c3cc(-c4ccc5[nH]ccc5c4)ccc3n2C)cc1 do in these assays?
Giardia kill: -10.8; IL1B secr inh: 1.5; TDP1 cell CPT: -23.4%; TDP1 inh: -2.8%; DT40 TDP1 no CPT: inconclusive; ELG1 DNA repair: 6.5%

How did Cc1nn(Cc2ccccc2Cl)c(C)c1NC(=O)c1cc(C(C)C)on1 do in these assays?
TDP1 cell CPT: inconclusive; TDP1 inh: 4.5%; DT40 TDP1 no CPT: inconclusive

Results for C/C(=N/NC(=O)CNC(=O)c1ccccn1)c1ccccc1 ?
Giardia kill: 3.5; IL1B secr inh: 0.9; TDP1 cell CPT: 5.1%; TDP1 inh: 2.7%; DT40 TDP1 no CPT: 9.5%; ELG1 DNA repair: inconclusive

How did COc1ccc(C(=O)Nc2ccc(/C(C)=N/NC(=O)c3ccccc3O)cc2)cc1OC do in these assays?
Giardia kill: -5.1; IL1B secr inh: 12.4; TDP1 cell CPT: -8.6%; TDP1 inh: 10.7%; DT40 TDP1 no CPT: -18.6%; ELG1 DNA repair: 25.6%

How did COc1ccc(N2CCN(C(=O)Cn3cnc4sc(C)c(S(=O)(=O)N5CCC(C)CC5)c4c3=O)CC2)cc1 do in these assays?
TDP1 cell CPT: inconclusive; TDP1 inh: 2.9%; DT40 TDP1 no CPT: 23.1µM*

What do the screens show for `Cc1cc(N2CCN(c3nc(-c4ccccc4)cs3)CC2)c2ccccc2n1`?
Giardia kill: 13.5; IL1B secr inh: inconclusive; TDP1 cell CPT: 23.1µM*; TDP1 inh: 3.7%; DT40 TDP1 no CPT: 20.6µM*; ELG1 DNA repair: inconclusive

Results for Cc1ccccc1CNc1ncnc2c1ncn2C1OC(CO)C(O)C1O (centres undefined) ?
TDP1 inh: 8.0%[56.1 µM]

What do the screens show for `COc1ccc(NC(=O)CSc2nc(-c3cccs3)cc(C(F)(F)F)n2)c(OC)c1`?
TDP1 cell CPT: 16.4µM*; TDP1 inh: -3.2%; DT40 TDP1 no CPT: 20.6µM*

What do the screens show for `CCN(CC)S(=O)(=O)c1cc(NC(=S)NC(=O)C2CCCC2)ccc1C`?
Giardia kill: -19.3; IL1B secr inh: -18.2; TDP1 cell CPT: 23.1µM*; TDP1 inh: 0.1%; DT40 TDP1 no CPT: 18.4µM*; ELG1 DNA repair: inconclusive

Results for COC(=O)c1ccc(CN2CCOc3ccc(CN4CCC(O)(c5cccnc5)CC4)cc3C2)cc1 ?
TDP1 cell CPT: -3.2%[9.04 µM]; DT40 TDP1 no CPT: inconclusive

How did O=S(=O)(Cc1ccccc1)c1cnc2ccccc2n1 do in these assays?
Giardia kill: -3.9; IL1B secr inh: -89.1*; TDP1 cell CPT: 16.4µM*; TDP1 inh: 5.1%; DT40 TDP1 no CPT: 16.4µM*; ELG1 DNA repair: 2.2%

What do the screens show for `Cc1ccc(NNC(=O)c2cc(C)on2)c(C)c1`?
Giardia kill: -7.9; IL1B secr inh: 2.8; TDP1 cell CPT: 7.7%; TDP1 inh: 8.2%; DT40 TDP1 no CPT: -20.9%; ELG1 DNA repair: inconclusive

How did O=C1CC(c2ccco2)CC2=C1C1c3ccccc3C(=O)N1c1ccccc1N2 (centres undefined) do in these assays?
Giardia kill: 25.4; IL1B secr inh: -94.2*; TDP1 cell CPT: inconclusive; TDP1 inh: 7.7%; DT40 TDP1 no CPT: 23.1µM*; ELG1 DNA repair: -1.5%

Results for COc1ccc(Cn2nnnc2CN2CCC(c3nc4ccccc4s3)CC2)cc1 ?
Giardia kill: -4.8; IL1B secr inh: inconclusive; TDP1 cell CPT: inconclusive; TDP1 inh: 1.9%; DT40 TDP1 no CPT: inconclusive; ELG1 DNA repair: inconclusive
